Assay outcomes: PubChem, National Center for Advancing Translational Sciences (NCATS)
Sampled rows, rich in hits. Any-hit rate of the full collection: about 8%.
MARV entry inh = Marburg virus entry inhibition | Marburg virus pseudotyped entry inhibition, cell reporter | Potency, µM (top dose mostly 37.8 µM), actives largely listed as inhibitors | 300,000 compounds, 1.8% hits | AID 540276; calls by dose curve; tested in HEK293 cells
LASV entry inh = blocks Lassa virus binding to or entry into cells. Lassa virus pseudotype entry inhibition, cell reporter. Potency, µM (highest dose often 37.9 µM), usual class: inhibitors. 300,000 compounds, 1.2% hits. AID 540256; calls by dose curve; tested in HEK293 cells; also: nearly all actives have a fitted effect of over 50% in size
HCV inh = blocks hepatitis C virus; 340,000 compounds, 3.4% hits; Huh7.5.1 HCVcc-Cre infection, luciferase reporter, 44 h; Potency, µM (series often up to 41.8 µM), hits mostly inhibitors; AID 651820; active = well fitted inhibition curve with a large enough effect; inconclusive = small, poorly fitted or top-dose-only effect, or another doubt; inactive = no such curve, though single readings can be large or run the other way
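Cells (1,000/well) were plated 4 h before compound, then infected with HCVcc-Cre virus (~0.5 moi). After 44 h further culture, infection was read as luciferase luminescence following a 15 min substrate incubation at room temperature.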
FMDV antiviral = blocks foot and mouth disease virus; AID 1159524; FMDV antiviral cell-based qHTS; 410,000 compounds, 1.2% hits; Potency, µM (top dose mostly 57.9 µM), most hits filed as inhibitors; calls by dose curve; tested in HEK293T cells; also: read-out not given here; nearly all actives have a fitted effect of over 45% in size
HCMV inh = human cytomegalovirus inhibition. HFF cells, HCMV-luciferase reporter, 72 h; hits give low values. activity change, negative = inhibition, % at 57.5 µM. 410,000 compounds, 4.5% hits. AID 1259415; in the data active = activity change below about -60%; inconclusive = no clear call, values can overlap the other calls; inactive = above about -39%
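Two compound doses tested in HFFs infected with HCMV-luciferase, MOI 1 PFU/cell, 72 h at 37C. Lysate luminescence read with OneGlo; data normalized against buffer-only and 10uM Salinomycin inhibitor controls.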
SARS PLpro yeast = blocks SARS-CoV papain-like protease in a yeast assay; S. cerevisiae expressing SARS-CoV PLpro, growth rescue; Potency, µM (highest dose often 32.9 µM), most hits filed as activators; 330,000 compounds, 0.19% hits; AID 485353; calls by dose curve; also: nearly all actives have a fitted effect of over 55% in size
Numbers stand for hits; – = inactive; ? = inconclusive; · = no result given; + = active, no number; ! = a repeat was not active.

SMILES	MARV entry inh	LASV entry inh	HCV inh	FMDV antiviral	HCMV inh	SARS PLpro yeast
CCN(CC(=O)Nc1ccccc1-c1ccccc1)Cc1nc2ccccc2c(=O)[nH]1	?	?	?	–	–	–
O=C(c1ccco1)N1c2ccccc2Sc2ccccc21	22µM	?	–	?	?	–
O=C(CN1C(=O)COc2ccccc21)Nc1ccc(N2CCOCC2)cc1	·	·	–	–	–	–
CCOC(=O)C1=C(C)C(c2ccc(OC)cc2)NC(=S)N1 (centres undefined)	–	–	–	–	–	–
Cc1c(C(=O)N2CCCCCC2)c(S(=O)(=O)Nc2cccc(C#N)c2)c(C)n1C	·	–	·	–	–	·
C=C=CCCN1C(=O)NC(c2ccccc2)C(C(=O)OC)=C1C (centres undefined)	–	·	·	·	·	·
Cc1ccc(NC(=O)CSc2nccn2Cc2ccc3c(c2)OCO3)c(C)c1	·	–	·	–	–	·
CS(=O)(=O)N1CCc2cc(NC(=O)c3ccc(Cl)cc3Cl)ccc21	?	?	?	–	?	–
Cc1ccc(C(=O)NC2CCCC2)cc1S(=O)(=O)N1CCCCC1	–	?	?	–	–	–
CCCc1ccc(OCc2ccc(C(=O)N3CCN(c4ccccn4)CC3)o2)c(OC)c1	23µM	–	?	?	–	–
Cc1cc(C)nc(NC(=O)c2cccs2)n1	·	·	–	–	–	–
CCCC1Cc2c(sc(N)c2C#N)CO1 (centres undefined)	–	?	–	–	–	–
Cc1cc(NC(=O)NC(=O)c2ccccc2NC(=O)C(C)N)ccc1Oc1ncc(Br)cn1 (centres undefined)	?	?	–	–	-82.8	·
CCCN1CCN(CCNC(=O)Nc2cc(Cl)c(OC)cc2OC)CC1	–	–	·	–	–	·
Cc1occc1-c1nnc(SCC(=O)Nc2nc(C(C)(C)C)cs2)o1	?	–	?	–	-69.4	–
O=C(COc1ccccc1Cl)NCC(c1cccs1)N1CCOCC1 (centres undefined)	–	–	?	–	?	·
CC(C)CO/N=C1/C[C@@H](O)[C@@H](O)[C@@H]2[C@@H]3C(=O)N(Cc4ccccc4)C(=O)[C@H]3CC[C@H]12	–	·	·	·	·	·
COc1cc2cc(Br)cc(Br)c2nc1C	–	–	11µM	–	–	–
CCCOc1cc(N(CC)CC)ccc1/C=C(/C#N)c1nc2ccc(C)cc2[nH]1	?	–	?	?	?	–
CCc1cccc(NC(=O)CCS(=O)(=O)c2ccc3nc(C)sc3c2)c1	·	–	·	–	–	·
CCc1cccc(C)c1NC(=O)Cn1ccn(-c2ccc(F)cc2)c(=O)c1=O	·	–	·	–	–	·
COc1ccc(Nc2nc(-c3sc(NC(C)=O)nc3C)cs2)cc1	–	·	·	·	·	3.16µM
CCCCC1OC(CCc2ccccc2)CC2=C1C(=O)OC(C)(C)O2 (centres undefined)	·	·	·	·	–	·
COc1cc2cc(C(=O)N3CCN(Cc4ccc5c(c4)OCO5)CC3)[nH]c2cc1OC	·	·	?	–	-92	–
COC(=O)[C@H](CCCN=C(N)N)NC(=O)CCCc1c(-c2ccccc2)[nH]c2c(F)cc(F)cc12	·	·	·	–	·	·
SMILES	MARV entry inh	LASV entry inh	HCV inh	FMDV antiviral	HCMV inh	SARS PLpro yeast
CC1CCC(NC(=O)CN2C(=O)NC3(CCCCCC3)C2=O)CC1 (centres undefined)	·	·	–	–	–	–
CCCCn1c(O)c(C(CC)=NC(C)c2ccccc2)c(=O)[nH]c1=O (centres undefined)	?	?	?	–	–	–
Cc1ccc(NC(=O)CCCc2nnc3n(C)c(=O)c4sccc4n23)cc1F	–	?	·	1.3µM	–	·
Cc1cccc(OCC(=O)NCC(=O)N/N=C/c2cc(Br)cc(Br)c2O)c1	?	–	?	–	-82.8	–
COc1ccc(NC(=O)Cc2ccccc2F)cc1S(=O)(=O)N1CCCCC1	·	·	?	–	–	–
CCC(=O)N1CCc2cc(Br)cc(S(=O)(=O)CCC(=O)N(C)c3cccc(C)c3)c21	–	–	·	–	–	–
O=C(Nc1ccc(Br)cc1)c1ccc(F)c(S(=O)(=O)N2CCCc3ccccc32)c1	·	?	·	?	-99	·
COc1ccc(N(CC(=O)Nc2ccc(C)cc2)S(=O)(=O)c2c(C)noc2C)cc1	·	·	–	–	–	–
Cn1c(N2CCOCC2)c(/C=N/OC(=O)c2cccnc2Cl)c2ccccc21	–	–	–	–	–	–
O=C(CCc1nnc2n(CCc3ccccc3)c(=O)c3ccccc3n12)NCCCN1CCCCC1	·	·	–	–	–	–
Cc1ccnc(N2C(=O)c3cccc4c([N+](=O)[O-])ccc(c34)C2=O)c1	20.6µM	?	11.2µM	?	–	–
O=C(Nc1ccc(C(F)(F)F)cc1)c1cccnc1N1CCOCC1	?	–	–	–	–	–
Cc1[nH]c2ccccc2c1/C=N/NC(=O)c1cccc([N+](=O)[O-])c1	–	–	–	–	-61.4	–
COc1ccc(OC)c(NC(=S)NN2CCOCC2)c1	–	–	–	–	-102	–
Cc1cccc(NC(=O)c2oc3ccc(S(=O)(=O)N(C)C4CCCCC4)cc3c2C)c1C	·	–	·	–	-75	·
CC1(C)SC(=S)N(NC(=O)Nc2cccc3ccccc23)C1N(O)C(=O)Nc1ccccc1 (centres undefined)	?	–	?	–	-74.7	–
CCc1ccc(NC(=O)c2cc(CN3CCOCC3)on2)cc1	·	–	·	–	–	·
C=CCOn1c(C)c(C(C)=O)c2c3nonc3ccc21	–	–	?	–	-81	–
COc1cc2c(cc1OC)C(COc1cc(C)cc(C)c1)N(C(=O)C(C)(C)C)CC2 (centres undefined)	·	–	·	–	–	·
COc1ccc(-c2ccc(C#N)c(OC(=O)c3c(Cl)cccc3Cl)n2)cc1	–	?	5µM	–	–	·
Cn1c(C(=O)NCc2ccccc2Cl)cc2sc(Cl)cc21	3.16µM	·	·	–	-62.3	·
CC(C)(C)OC(=O)N(Cc1ccccc1)Cc1cccc(OCc2cccc(NC(=O)c3ccccc3)c2)c1	·	·	7.94µM	?	–	·
C[C@H](CO)N1C[C@H](C)[C@@H](CN(C)C(=O)Nc2ccc3c(c2)OCO3)Oc2ccc(NS(=O)(=O)c3cn(C)cn3)cc2C1=O	·	·	–	–	–	–
O=C(Nc1nc(-c2ccccn2)cs1)c1ccccc1-n1cnnn1	·	·	?	–	-91.9	–
COc1ccc(NC(=O)c2ccco2)cc1NC(=O)c1cc(OC)c(OC)c(OC)c1	–	–	·	–	–	·
CCC(C)NC(=O)CSc1ccc(S(=O)(=O)N(C)C2CCCCC2)cn1 (centres undefined)	?	3.98µM	?	–	–	–
Cc1cccc(CSCc2ccc(C(=O)NC(C)C)o2)c1	·	·	13µM	?	–	–
c1ccc(Cc2ccc(OCCCNC3CCCC3)cc2)cc1	·	·	·	·	·	–
